This passage reports growth results from PubChem BioAssay (NCI).

Among the test systems are NCI-H23 lung; NCI-H226 lung; NCI-H322M lung; HOP-62 NSCLC; NCI-H460 lung; HOP-92 NSCLC; NCI-H522 lung; A549/ATCC NSCLC; 786-0 renal; DU-145 prostate; K-562 leukemia; MALME-3M melanoma; MDA-MB-231 breast; RXF 393 renal; SF-268 CNS; SF-295 CNS; SF-539 CNS; UACC-257 melanoma; M14 melanoma; COLO 205 colon.
Holding throughout (experiment): NCI-60 one-dose screen, 48 h (100 = growth as untreated, 0 = no growth, -100 = all killed)
What all share (details): 10 µM unless noted

Structures are written as SMILES. Compounds without any hit were thinned out: in the full panel of roughly 83,000, 20% have a hit.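 Plates (96-well) were seeded with cells, treated with compound at one concentration, and incubated for 48 hours before percent growth was determined.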 A number with no mark means an inactive call. Active and inactive are the calls of the source. Rule for the calls: active = growth percent below 10; inactive = the rest.

Turning to `CCCCCCc1nc2nc(Cl)c(Cl)nc2[nH]1`, the growth in the experiment with NCI-H23 lung is 34.8%; in the experiment on NCI-H226 lung, 63.2%; in the experiment with NCI-H322M lung, 96%; in the experiment on HOP-62 NSCLC it was 88.1%; with NCI-H460 lung, 52.7%; in the experiment on HOP-92 NSCLC, -13.8% (active). Moreover, the growth in the experiment with NCI-H522 lung is 32.6%; in the experiment with A549/ATCC NSCLC it was 53.2%; in the experiment with 786-0 renal, 65.8%; in the experiment with DU-145 prostate, 72.5%; with K-562 leukemia it was 39%; in the experiment with MALME-3M melanoma, 46.6%. For the same molecule, the growth with MDA-MB-231 breast is 89.4%; in the experiment on RXF 393 renal, 90.4%; with SF-268 CNS, 83.3%; with SF-295 CNS it was 58%; with SF-539 CNS it was 65.3%; with UACC-257 melanoma it was 54.9%. In the experiment on M14 melanoma, the growth is 89.6%.

`Nc1nnc(C(=O)c2cnc3n(c2=O)CCCCC3)s1`: the growth in the experiment with NCI-H23 lung was 96.7%; in the experiment on NCI-H226 lung it was 92.4%; in the experiment on NCI-H322M lung, 103%; in the experiment on HOP-62 NSCLC, 101%; in the experiment with NCI-H460 lung, 108%; in the experiment with HOP-92 NSCLC, 98.4%. The growth in the experiment with NCI-H522 lung was 98%; with A549/ATCC NSCLC, 102%; with 786-0 renal, 101%; in the experiment on DU-145 prostate it was 103%; with K-562 leukemia, 92.3%; with MALME-3M melanoma it was 101%. Also, the growth in the experiment with MDA-MB-231 breast was 90.4%; in the experiment with RXF 393 renal, 104%; in the experiment on SF-268 CNS, 96.6%; in the experiment with SF-295 CNS, 101%; with SF-539 CNS, 94.3%; in the experiment on UACC-257 melanoma it was 101%. For the same molecule, in the experiment with M14 melanoma, the growth was 96.7%.

As to `COc1ccc(OC)c(/C=C/[C@H]2O[C@@H](C)[C@H](O)[C@@H]2O)c1`, the growth is 99.6% in the experiment on NCI-H23 lung; 96.1% in the experiment on NCI-H226 lung; 97.5% with NCI-H322M lung; 106% in the experiment on HOP-62 NSCLC; 106% with NCI-H460 lung; 94.7% with HOP-92 NSCLC. Besides, the growth with NCI-H522 lung is 91.7%; in the experiment with A549/ATCC NSCLC it was 99.4%; in the experiment on COLO 205 colon it was 111%; in the experiment with DU-145 prostate, 121%; in the experiment on K-562 leukemia, 93%; with MALME-3M melanoma, 96.7%. In addition, the growth with MDA-MB-231 breast is 98.4%; with RXF 393 renal, 117%; in the experiment with SF-268 CNS, 111%; with SF-295 CNS, 102%; in the experiment with SF-539 CNS, 100%; in the experiment on UACC-257 melanoma, 104%. Moreover, the growth with M14 melanoma is 103%.

Consider `Clc1ccc(C2CC(c3cccc(Nc4ccncc4)c3)=NN2c2cc(Cl)cc(Cl)c2)cc1` (configuration not stated), for which the growth with NCI-H23 lung is 79.6%; in the experiment with NCI-H226 lung, 88.7%; with NCI-H322M lung, 81.6%; in the experiment on HOP-62 NSCLC, 68.5%; in the experiment with NCI-H460 lung it was -68% (active); in the experiment with HOP-92 NSCLC, 71.3%. For the same molecule, the growth in the experiment with NCI-H522 lung was 89.1%; in the experiment on A549/ATCC NSCLC it was 47.6%; in the experiment on 786-0 renal, -88.5% (active); in the experiment with DU-145 prostate, 48%; with K-562 leukemia it was 1.88% (active); with MALME-3M melanoma, 62.8%. Also, the growth in the experiment with MDA-MB-231 breast is 71.5%; with SF-268 CNS, 83.8%; in the experiment with SF-295 CNS, 70.5%; in the experiment on SF-539 CNS it was 81.9%; in the experiment with UACC-257 melanoma, 88.8%; in the experiment with M14 melanoma it was -63.9% (active).

In the case of `COc1cc(Nc2cc(O)c3c(=O)cc(-c4ccccc4)oc3c2)cc(OC)c1`, the growth in the experiment on NCI-H23 lung was 35.9%; in the experiment on NCI-H226 lung, 67.7%; in the experiment with NCI-H322M lung, 44.1%; in the experiment on HOP-62 NSCLC, 35.5%; in the experiment with NCI-H460 lung it was 7.62% (active); with HOP-92 NSCLC, 79.5%. The growth is -35.3% (active) in the experiment with NCI-H522 lung; 25.9% with A549/ATCC NSCLC; 45.4% in the experiment with 786-0 renal; 20% with DU-145 prostate; 13.1% in the experiment with K-562 leukemia; 73.6% in the experiment on MALME-3M melanoma. In addition, the growth was 15.9% with MDA-MB-231 breast; 48.2% in the experiment on SF-268 CNS; 33.5% in the experiment with SF-295 CNS; -35.2% (active) in the experiment with SF-539 CNS; 77.9% with UACC-257 melanoma; 28.4% in the experiment on M14 melanoma.

With `O=S(=O)(NCCCNc1nccc(-c2c(-c3ccccc3)nc3occn23)n1)c1ccc(Cl)cc1`, the growth in the experiment on NCI-H23 lung was 94.2%; with NCI-H226 lung it was 75.3%; with NCI-H322M lung, 99.9%; in the experiment on HOP-62 NSCLC, 95.1%; in the experiment on NCI-H460 lung, 85%; in the experiment on HOP-92 NSCLC, 93.8%. In addition, the growth in the experiment with NCI-H522 lung was 77.9%; in the experiment on A549/ATCC NSCLC, 65.8%; in the experiment on 786-0 renal, 82.5%; with DU-145 prostate, 85.5%; in the experiment with K-562 leukemia, 50.6%; in the experiment with MALME-3M melanoma, 91.8%. For the same molecule, the growth with MDA-MB-231 breast was 93.3%; in the experiment with SF-268 CNS, 80%; in the experiment on SF-295 CNS, 93.3%; with SF-539 CNS, 110%; in the experiment on UACC-257 melanoma it was 105%; with M14 melanoma, 71%.

For the molecule `COc1cc(OC)c(/C=C/C(=O)c2ccc(Nc3ncnc4ccccc34)cc2)c(OC)c1`, the growth is -17.3% (active) in the experiment with NCI-H226 lung; 11.5% in the experiment with NCI-H322M lung; -54.5% (active) with HOP-62 NSCLC; -23.1% (active) in the experiment with NCI-H460 lung; -16.4% (active) in the experiment on HOP-92 NSCLC; -51.4% (active) in the experiment on NCI-H522 lung. Moreover, the growth in the experiment with A549/ATCC NSCLC is 12.2%; in the experiment with 786-0 renal it was -13.2% (active); in the experiment on COLO 205 colon, 6.02% (active); in the experiment with DU-145 prostate, -26.5% (active); in the experiment with K-562 leukemia it was 4.41% (active); with MALME-3M melanoma, -39.8% (active). Besides, the growth in the experiment on MDA-MB-231 breast was -19.9% (active); in the experiment with SF-268 CNS it was -71.9% (active); in the experiment on SF-295 CNS, -47.7% (active); in the experiment with SF-539 CNS, -56.6% (active); with UACC-257 melanoma it was -12% (active); in the experiment on M14 melanoma, -15.5% (active).

As for `COc1ccc(-c2nc(SC)nc(N3CCOCC3)c2C#N)cc1`, the growth in the experiment with NCI-H226 lung was 95.4%; with NCI-H322M lung, 102%; in the experiment with HOP-62 NSCLC, 88.5%; with NCI-H460 lung, 109%; in the experiment with HOP-92 NSCLC it was 71.2%; in the experiment with NCI-H522 lung it was 84%. For the same molecule, the growth in the experiment with A549/ATCC NSCLC is 95.2%; in the experiment with 786-0 renal, 76.8%; with COLO 205 colon it was 99%; with DU-145 prostate it was 106%; in the experiment on K-562 leukemia, 97.5%; in the experiment on MALME-3M melanoma, 102%. In addition, the growth in the experiment with MDA-MB-231 breast was 92.2%; with SF-268 CNS it was 92.4%; in the experiment with SF-295 CNS, 98.8%; in the experiment on SF-539 CNS it was 86.5%; with UACC-257 melanoma, 112%; in the experiment on M14 melanoma, 111%.
